Assay [1] deals with Cytochrome P450 2D6 (Homo sapiens) (UniProt P10635). The experiment in a line: qHTS Assay for Inhibitors and Substrates of Cytochrome P450 2D6 (AID 891).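 As to activity change, negative = inhibition: luciferin methyl ether substrate demethylated by CYP2D6 with NADPH regeneration.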 As to conditions: recombinant CYP2D6, luciferin-ME EGE luminescence; series mostly up to 57.1 µM. The method, boiled down: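 Human CYP2D6 (5 nM) with 30 uM Luciferin-ME EGE (at Km) in 100 mM KPO4, compound preincubated 10 min, then NADPH regeneration system for 60 min at room temperature. Luciferin read by luminescence; normalized to 1.43 uM quinidine.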

Assay [2] addresses Cytochrome P450 2C9 (Homo sapiens) (UniProt P11712). The experiment in a line: qHTS Assay for Inhibitors and Substrates of Cytochrome P450 2C9 (AID 883). The settings on record: recombinant CYP2C9, luciferin-H luminescence, 60 min; series mostly up to 57.1 µM. A digest of the protocol:
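10nM CYP2C9 + 100uM Luciferin-H (=KM), 25mM KPO4; cpd 10 min 37C; NADPH regen, 60 min 37C; stop/detect with P450 Glo-Buffer 20 min; luminescence. Norm. to 57uM sulphaphenazole as full inhibition.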
(In qHTS, concentration-response curves come from the screen itself.)

Records with an inconclusive call do not appear. Activity calls are given as the source filed them. Calls follow the shape of the dose curve; as a rule, active = well fitted inhibition curve with a large enough effect; inconclusive = small, poorly fitted or top-dose-only effect; inactive = no such curve, though single readings can be large or run the other way.
% is scaled to controls: 0 for no effect and ±100 for the full control effect; potency is read from the fitted curve at half-maximal effect.
Also: nearly all actives have a fitted effect of over 60% in size.

Cytochrome P450 2C9 (Homo sapiens), sequence (P11712 whole entry, looked up): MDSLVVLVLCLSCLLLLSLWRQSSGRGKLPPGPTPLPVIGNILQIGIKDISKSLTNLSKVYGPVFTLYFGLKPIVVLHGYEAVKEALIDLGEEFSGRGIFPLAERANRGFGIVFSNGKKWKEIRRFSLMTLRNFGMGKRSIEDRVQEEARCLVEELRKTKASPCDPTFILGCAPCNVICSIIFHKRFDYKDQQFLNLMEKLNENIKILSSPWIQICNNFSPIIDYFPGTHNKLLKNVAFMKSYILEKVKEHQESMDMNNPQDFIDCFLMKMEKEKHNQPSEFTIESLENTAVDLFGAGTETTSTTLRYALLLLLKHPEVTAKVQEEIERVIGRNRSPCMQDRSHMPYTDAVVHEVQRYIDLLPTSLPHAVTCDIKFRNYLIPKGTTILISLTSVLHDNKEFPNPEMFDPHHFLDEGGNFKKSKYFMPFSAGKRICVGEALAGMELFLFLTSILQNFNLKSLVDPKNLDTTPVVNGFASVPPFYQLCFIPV
Cytochrome P450 2D6 (Homo sapiens), sequence (P10635 whole entry, looked up): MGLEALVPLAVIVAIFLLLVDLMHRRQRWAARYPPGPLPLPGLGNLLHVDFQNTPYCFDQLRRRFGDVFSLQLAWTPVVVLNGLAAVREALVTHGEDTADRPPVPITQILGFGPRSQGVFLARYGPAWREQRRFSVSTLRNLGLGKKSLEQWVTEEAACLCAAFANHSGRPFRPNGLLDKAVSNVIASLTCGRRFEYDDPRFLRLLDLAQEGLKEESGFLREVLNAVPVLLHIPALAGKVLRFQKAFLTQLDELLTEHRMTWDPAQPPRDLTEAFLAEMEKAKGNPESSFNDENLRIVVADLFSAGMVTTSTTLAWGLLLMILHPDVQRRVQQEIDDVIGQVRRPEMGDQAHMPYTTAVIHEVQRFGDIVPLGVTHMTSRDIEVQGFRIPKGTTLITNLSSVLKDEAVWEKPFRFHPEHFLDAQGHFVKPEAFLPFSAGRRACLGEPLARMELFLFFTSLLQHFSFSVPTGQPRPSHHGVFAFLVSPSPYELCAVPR

For `Cc1ccccc1-c1ccc2ncnc(NC3CC3)c2c1`, in assay [1], the Potency was 7.94 µM (active).
In the case of `CN(C)C(=O)c1ccc(-c2cncnc2N2CCNCC2)cc1`, in assay [1], the Potency was 7.94 µM (active).
Take `COCCn1c(=O)c(-c2cccc(C#N)c2)nc2cnc(Oc3ccccc3)nc21`: in assay [2], the Potency was 7.94 µM (active).
As to `CN(C)C(=O)c1ccc(-c2nc(NC3CCNCC3)c3ccccc3n2)cc1`, in assay [2], the activity change, negative = inhibition is 46.2% [at 2.29 µM] (inactive).
As to `CN(C)Cc1ccccc1-c1cc(N(C)Cc2ccco2)ncn1`, the Potency in assay [1] is 7.94 µM (active).
Regarding `CN(C)c1ncc2nc(-c3cccc(C#N)c3)c(=O)n(CCC#N)c2n1`, the Potency entry in assay [2] was “inactive”.
As for `CCNc1ncc2nc(-c3cc(F)cc(F)c3)c(=O)n(C[C@H]3CCCO3)c2n1`, in assay [1], the Potency was 0.158 µM (active).
For `Cn1c(=O)c(-c2ccc(Cl)cc2)nc2cnc(N3CCOCC3)nc21`, the Potency entry in assay [2] is “inactive”.
Regarding `CN(C)C(=O)c1ccc(-c2ccc3ncnc(N4CCC(C(=O)O)CC4)c3c2)cc1`, the activity change, negative = inhibition in assay [2] is 37.2% [at 2.29 µM] (inactive).
On to `CCNc1ncc2nc(C)c(=O)n(-c3ccc(OC)cc3)c2n1`, for which the Potency result in assay [2] and in assay [1] was “inactive” each time.
For the molecule `CNc1ccnc(-c2c(C)noc2C)n1`, the activity change, negative = inhibition in assay [2] is 41% [at 2.29 µM] (inactive).
The same measure, in the same setting: then `COCCNc1cc(-c2ccccc2CN(C)C)ncn1`, with 49.4% [at 2.29 µM] (inactive).
For `Cc1noc(C)c1-c1nccc(-n2ccnc2)n1`, in assay [2], the activity change, negative = inhibition was 16.1% [at 2.29 µM] (inactive).
In the case of `COc1ccccc1-c1cc(NCc2ccccc2)ncn1`, the activity change, negative = inhibition in assay [2] is 35.7% [at 2.29 µM] (inactive).
Still for that read-out and setting: then `COCCNc1ccnc(-c2ccccc2C(F)(F)F)n1`, with 34.3% [at 2.29 µM] (inactive).
With `CNc1ccnc(-c2ccccc2CN(C)C)n1`, the Potency in assay [1] is 0.0398 µM (active).
`CS(=O)(=O)Nc1cccc(-c2cncnc2NCc2cccs2)c1`: in assay [2], the Potency is 0.126 µM (active).
Consider `CN(C)Cc1ccccc1-c1nc(N2CCOCC2)c2ccccc2n1`, for which the Potency in assay [1] was 7.94 µM (active).
Same read-out and setting: then `c1cncc(CNc2nc(-c3ccoc3)nc3ccccc23)c1`, with 5.01 µM (active).
Turning to `c1csc(CNc2ncncc2-c2ccc3c(c2)OCO3)c1`, the Potency in assay [2] was 0.316 µM (active).

These data come from PubChem BioAssay (NCATS).
